Results from PubChem BioAssay (Tox21).
Records with an inconclusive call do not appear. Values without a mark were called inactive. Active and inactive are the calls of the source. The call rests on the fitted dose curve; in most records, active means well fitted cell-killing curve with a large enough effect in the repeat runs; inconclusive means weak or mixed curves, or effect the other way; inactive means flat fitted curve, though single readings scatter.

Assay: Caspase-3/7 induction in HepG2 cells by small molecules, qHTS cell viability counter screen (AID 1346981); further: nearly all actives have a fitted effect of over 30% in size
Details: CellTiter-Fluor fluorescence, 17 h; series mostly up to 92.4 µM; activity change, negative = cytotoxicity: at the top concentration
Excerpt: U.S. Tox21 Program National Center for Advancing Translational Sciences [NCATS] NIH Chemical Genomics Center [NCGC] U.S. Environmental Protection Agency [EPA] National Institutes of Environmental Health Sciences [NIEHS] National Toxicology Program [NTP] U.S. Food and Drug Administration [FDA] Tox21 Assay Overview: Apoptosis is a process of programmed cell death and plays a central role in the development of multicellular organisms. It is a highly regulated process and induces cell death by activating caspases, which are the members of cysteine aspartic acid-specific protease (caspase) family. Caspases involved in apoptosis are classified by their mechanism of action as initiator caspases (caspase-2, -8, -9 and -10) and executioner caspases (caspase-3, -6, and -7). Inhibition of apoptosis results in number of cancers, autoimmune diseases, inflammatory diseases and viral infection. To identify small molecule compounds that induce apoptosis, a homogeneous, luminescent Caspase-Glo 3/7 assay was used. Wild type HepG2 cells were used to screen Tox21 libraries for identifying caspase-3/7 activity inducers. Also cytotoxicity of the compounds was tested in parallel by measuring the cell viability using CellTiter-Fluor assay system in the same wells.
Tox21 Assay Protocol Summary: HepG2 cells were dispensed at 2,000 per well in 5uL of culture medium into white solid bottom 1536-well plates (Corning Life Sciences, Corning, NY) using a Multidrop Combi (Thermo Scientific, Waltham, MA) dispenser. The assay plates were incubated at 37 C and 5% CO2 for 5hr, and then 23nL of compounds dissolved in DMSO and positive control were transferred using a Pintool station ([…], San Diego, CA). The assay plates were incubated at 37C and 5% CO2 for 17hr. For cytotoxicity read, after 16hr incubation at 37C, 1uL CellTiter-Fluor reagent (Promega Corporation, Madison, WI) was added to each well of the assay plates using Flying Reagent Dispenser (FRD, Aurora Discovery, San Diego, CA). After 1hr incubation at 37C and 5% CO2, the fluorescence signal was quantified using a ViewLux plate reader (PerkinElmer, Shelton, CT).
On the % scale 0 is the no-effect control and ±100 the full control effect; potency means the concentration at half of the fitted maximal effect.

Row | Compound | activity change, negative = cytotoxicity | Potency
1 | CCCN(CCC)C(=O)C(CCC(=O)O)NC(=O)c1ccccc1 (stereo not given) | 0.447% [at 42.5 µM] | 
2 | CCCCC(=O)O[C@]1(C(=O)CO)[C@H](C)C[C@H]2[C@@H]3CCC4=CC(=O)C=C[C@]4(C)[C@@]3(F)[C@@H](O)C[C@@]21C | 5.08% [at 42.5 µM] | 
3 | CC1=C2[C@H](/C=C(\C)C(=O)O)CC[C@@H](C)[C@H]2CC1 | -0.0003% | 
4 | OCCN(CCO)CCN(CCO)CCO | 2.99% | 
5 | CC/C=C\CCOC(=O)C(C)C | 0.739% | 
6 | NS(=O)(=O)c1cc(-c2nn[nH]n2)c(NCc2cccs2)cc1Cl | -0.118% [at 42.5 µM] | 
7 | CCC(=O)Nc1ccc(O)cc1 | -1.57% [at 42.5 µM] | 
8 | CC[C@H]1CC[C@H](NCc2cc3c(cc2OC)[C@H]2C[C@H]2C(=O)N3C)[C@H](c2ccccc2)N1 | -13.7% | 
9 | OCc1c2ccccc2cc2ccccc12 | 5.82% | 
10 | CC1(O)CSC(C)(O)CS1 (stereo not given) | 6.66% | 
11 | CCCCCCn1c(=O)c2c(ncn2C)n(C)c1=O | 10.3% [at 42.5 µM] | 
12 | CC(=O)OC1C2(C)CCC(C2)C1(C)C (stereo not given) | -0.563% | 
13 | CCOC(=O)[C@H](CCc1ccccc1)N[C@@H](C)C(=O)N1Cc2cc(OC)c(OC)cc2C[C@H]1C(=O)O | -4.38% [at 42.5 µM] | 
14 | CN1CCN(N)CC1 | 0.826% [at 42.5 µM] | 
15 | C=CC1CO1 (stereo not given) | -1.5% | 
16 | CCCc1c2oc(C(=O)O)cc(=O)c2cc2c(=O)cc(C(=O)O)n(CC)c12 | -0.484% [at 42.5 µM] | 
17 | C=CCc1cc(OC)c(O)c(C(=O)NCCO)c1 | 1.5% [at 42.5 µM] | 
18 | CC(Oc1c(Cl)cccc1Cl)C1=NCCN1 (stereo not given) | 5.03% [at 42.5 µM] | 
19 | C=Cc1ccccc1 | -0.199% | 
20 | CC(C)=CCCC(C)CCOC=O (stereo not given) | 0.809% | 

Row | Compound | activity change, negative = cytotoxicity | Potency
21 | CS(=O)(=O)c1ccc([C@@H](O)[C@@H](CF)NC(=O)C(Cl)Cl)cc1 | 1.31% [at 42.5 µM] | 
22 | COc1nc(C)nc(NC(=O)NS(=O)(=O)c2ccccc2OCCCl)n1 | 0.716% | 
23 | c1ccc(CN(CC2=NCCN2)c2ccccc2)cc1 | -3.04% [at 42.5 µM] | 
24 | O=C1CCCCCCCCCCC(=O)OCCO1 | 1.57% | 
25 | CN1CCN(C2=Nc3cc(F)ccc3Cc3ccccc32)CC1 | -12.2% [at 42.5 µM] | 
26 | CCC1(C)NC(=O)NC1=O (stereo not given) | 5.13% | 
27 | CCOC(=O)c1ccccc1O | 4.23% [at 42.5 µM] | 
28 | CCCCCCCOC(=O)CCC | 3.32% | 
29 | NCCCN1CCN(CCCN)CC1 | 4.09% | 
30 | OCCN(CCO)c1ccccc1 | 7.19% | 
31 | CCOC(=O)C1CC(=O)C(=C(O)C2CC2)C(=O)C1 (stereo not given) | -1.02% | 
32 | COc1cc(C)ccc1C(C)C | -1.83% | 
33 | CC(C)Nc1nc(N)nc(Cl)n1 | 1% | 
34 | CCCCNc1cc(C(=O)O)cc(S(N)(=O)=O)c1Oc1ccccc1 | -0.617% [at 42.5 µM] | 
35 | O=C(C(Cl)Cl)N1CCOC12CCCCC2 |  | 61.1 µM (active)
36 | CCCS(=O)c1ccc2nc(NC(=O)OC)[nH]c2c1 (stereo not given) | 3.83% [at 42.5 µM] | 
37 | CN(C)CCOc1ccccc1Cc1ccccc1 | -0.934% [at 42.5 µM] | 
38 | CCC/C=C/CO | 6.2% | 
39 | CCCCCOc1ccc(C2SC(=O)NC2=O)cc1OCC (stereo not given) | 3.26% [at 42.5 µM] | 
40 | COC(C)CCO (stereo not given) | -0.619% | 
